Measurements reported in PubChem BioAssay.
Where “and” joins values, the source holds several entries; their conditions need not be identical. Equal entries are not always repeated. The source holds several records for some structures; these can differ, active in one and inactive in another. Calls of active or inactive are those of the source.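 Rule for the calls, unless noted: active = normalized viability below 100% at a tested concentration; inactive = the rest.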

Experiments:
[1] = Wnt pathway potentiators raising nuclear beta-catenin – imaging, WNT3A-conditioned medium, mouse C2C12, NPC library, primary screen (AID 1117326; in the data active = nuclear beta-catenin stimulation mostly above about 4.2%, no sharp cut-off; inactive = mostly below about 10%); details: stronger effect = higher value
[2] = stimulators of insulin release from INS-1E, primary screen, cell-based, 5 mM glucose, NPC library (AID 1117329;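 active = compound raises insulin release from rat beta cells at 5 mM glucose, no numeric limit stated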); details: rat INS-1E insulin secretion, at 10 µM, stronger effect = higher value
[3] = growth inhibition of GSK3B-pretreated HCT116 cells – cell-based, CellTiter-Glo, 0.2 to 20 µM (AID 1117336;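 active = compounds lowering colon cancer cell viability after pretreatment blocking the GSK3B kinase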); details: HCT116 viability after GSK3B inhibitor, at 20 µM, stronger effect = higher value
[4] = inhibition of endothelial tube formation, primary screen, imaging, VEGF stimulated, CD31 staining, tube area, NPC library (AID 1117340;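 active = compound that reduces growth-factor-driven endothelial tube area in a mixed cell culture, no cutoff stated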); details: VEGF-stimulated ADSC/ECFC co-culture, at 10 µM, stronger effect = higher value
[5] = GLP1 release stimulators, primary, NCI-H716, NPC library (AID 1117341;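 active = compound raises GLP1 secretion from the human gut endocrine cells, with no numeric limit stated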); details: NCI-H716 cells, at 10 µM, stronger effect = higher value
[6] = HCT116 colon cancer cell growth inhibition, primary screen, CellTiter-Glo luminescence, NPC library (AID 1117342;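 active = compounds that lower survival of HCT116 colon cancer cells in the luminescence readout, no numeric limit stated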); details: at 20 µM (top of the series)
[7] = reduced SW480 viability measured with CellTiter-Glo, NPC library, primary (AID 1117343;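 active = compounds that lower viability of the colon cancer cells in the luminescence readout, with no numeric limit stated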); details: CellTiter-Glo luminescence; at 20 µM (top of the series)
[8] = NPC library primary testing for decreased DLD-1 cell viability via CellTiter-Glo (AID 1117346;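 active = compounds that lower survival of DLD-1 colon cancer cells in the luminescence readout, no cutoff given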); details: DLD-1 viability, CellTiter-Glo luminescence; at 20 µM (top of the series)
[9] = biological target: 6-phosphogluconate dehydrogenase, decarboxylating (Homo sapiens) (UniProt P52209); test: inhibition of human phosphogluconate dehydrogenase – biochemical, recombinant enzyme, NADPH absorbance, primary screen (AID 1159550;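 active = at least 20% inhibition of 6-phosphogluconate dehydrogenase activity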); details: recombinant 6PGD, NADPH absorbance 341 nm; at 10 µM; stronger effect = higher value
[10] = modulation of C. elegans fzo-1 (AID 1259413; call rule not given here;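 note: fzo-1 mutant C. elegans worms in liquid wells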); details: C. elegans fzo-1 modulator screen, mean read-out; stronger effect = higher value
[11] = EMT-state selective cytotoxicity in co-culture – imaging, PC-3E GFP, TEM4-18 mCherry, primary screen (AID 1345086;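 active = compounds killing one labelled cell type while sparing the other, by normalised counts and ratio limits, not self-fluorescent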;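 for all read-outs here: cells exposed to compound for 72 h before imaging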;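 for red/green cell ratio (normalised): normalised mesenchymal count divided by normalised epithelial count so high means epithelial killing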); details: PC-3E GFP / TEM4-18 mCherry co-culture, imaging cell counts, at 1 µM; for red/green cell ratio (normalised): actives lie on both sides, counts scaled to control wells, 1 = unselective
[12] = drug combination growth inhibition, ovarian cancer – cell-based, oncology-focused library, rucaparib conditional, profiling panel (AID 1508598); details: patient-derived ovarian cancer cells, CellTiter-Glo viability, 144 h, stronger effect = lower value
[13] = biological target: NAD(+) hydrolase SARM1 (Homo sapiens) (UniProt Q6SZW1); test: blocking NAD cleavage by SARM1 SAM-TIR – cell lysate, NAD-Glo luminescence (AID 1508614;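 active = compound whose remaining NAD level is above about 45 nM, limit read from the data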;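 note: higher remaining NAD means stronger inhibition of SARM1 NADase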); details: SAM-TIR HEK293T lysate NADase, at 1 µM, stronger effect = higher value
[14] = biological target: Mitogen-activated protein kinase 7 (Homo sapiens) (UniProt Q13164); test: Gal4-ERK5 driven luciferase induction – cell-based, HTS, primary screen (AID 1508626;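 active = luciferase signal above three times the same-plate solvent-only control wells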;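 note: luciferase driven by Gal4-ERK5 fusion binding five Gal4 sites before minimal TATA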); details: HeLa Gal4-ERK5 transactivation, 18 h, at 5 µM, stronger effect = higher value
F380Y = test: BK channel mutant inhibitors and activators – cell-based, U2OS BacMam, thallium flux, beta subunits, selectivity assay, profiling panel (AID 1259406;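 active = thallium flux through the channel raised or lowered by more than 3 SD from vehicle-only wells, actives on both sides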;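 note: initial slope of Thallos dye fluorescence rise after thallium is added; log ratio against the mean of 0.3% DMSO vehicle wells on the same plate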); details: U2OS BacMam BK variants, at 30 µM
F380Y/beta1 = test: as above; details: U2OS BacMam BK variants, at 30 µM
F380Y/beta2Delta = test: as above; details: U2OS BacMam BK variants, at 30 µM
F380Y/beta4 = test: as above; details: U2OS BacMam BK variants, at 30 µM
[15] = biological target: Calcium-activated potassium channel subunit alpha-1 (Homo sapiens) + Leucine-rich repeat-containing protein 26 (Homo sapiens) (UniProt Q12791+Q2I0M4); test: as above; details: U2OS BacMam BK variants, F380Y/Slo1WT/gamma1, at 30 µM
[16] = MELAS cybrid and Rieske KO viability enhancers – cell-based, MELAS cybrids, Rieske KO mouse fibroblasts, CellTiter-Glo, primary screen (AID 1508586;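 active = mean z-score across replicates of 1.96 or higher in either the MELAS or the Rieske mutant cell line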;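 note: z relative to plate mean and SD of compound and empty wells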); details: low glucose
[17] = measured here: epithelial PC-3E GFP cell survival
[18] = measured here: mesenchymal TEM4-18 mCherry cell survival
[19] = at 0.000305 µM, OCI-C5x cells, with rucaparib 10 µM, 100% = cells with rucaparib alone
[20] = at 0.000305 µM, OCI-C5x cells, without rucaparib
[21] = at 0.000305 µM, OCI-P5x cells, with rucaparib 20 µM, 100% = cells with rucaparib alone
[22] = at 0.000305 µM, OCI-P5x cells, without rucaparib
[23] = at 0.00122 µM, OCI-C5x cells, with rucaparib 10 µM, 100% = cells with rucaparib alone
[24] = at 0.00122 µM, OCI-C5x cells, without rucaparib
[25] = at 0.00122 µM, OCI-P5x cells, with rucaparib 20 µM, 100% = cells with rucaparib alone
[26] = at 0.00122 µM, OCI-P5x cells, without rucaparib
[27] = at 0.00488 µM, OCI-C5x cells, with rucaparib 10 µM, 100% = cells with rucaparib alone
[28] = at 0.00488 µM, OCI-C5x cells, without rucaparib
[29] = at 0.00488 µM, OCI-P5x cells, with rucaparib 20 µM, 100% = cells with rucaparib alone
[30] = at 0.00488 µM, OCI-P5x cells, without rucaparib
[31] = at 0.0195 µM, OCI-C5x cells, with rucaparib 10 µM, 100% = cells with rucaparib alone
[32] = at 0.0195 µM, OCI-C5x cells, without rucaparib
[33] = at 0.0195 µM, OCI-P5x cells, with rucaparib 20 µM, 100% = cells with rucaparib alone
[34] = at 0.0195 µM, OCI-P5x cells, without rucaparib
[35] = at 0.0781 µM, OCI-C5x cells, with rucaparib 10 µM, 100% = cells with rucaparib alone
[36] = at 0.0781 µM, OCI-C5x cells, without rucaparib
[37] = at 0.0781 µM, OCI-P5x cells, with rucaparib 20 µM, 100% = cells with rucaparib alone
[38] = at 0.0781 µM, OCI-P5x cells, without rucaparib
[39] = at 0.313 µM, OCI-C5x cells, with rucaparib 10 µM, 100% = cells with rucaparib alone
[40] = at 0.313 µM, OCI-C5x cells, without rucaparib
[41] = at 0.313 µM, OCI-P5x cells, with rucaparib 20 µM, 100% = cells with rucaparib alone
[42] = at 0.313 µM, OCI-P5x cells, without rucaparib
[43] = at 1.25 µM, OCI-C5x cells, with rucaparib 10 µM, 100% = cells with rucaparib alone
[44] = at 1.25 µM, OCI-C5x cells, without rucaparib
[45] = at 1.25 µM, OCI-P5x cells, with rucaparib 20 µM, 100% = cells with rucaparib alone
[46] = at 1.25 µM, OCI-P5x cells, without rucaparib
[47] = at 5 µM, OCI-C5x cells, with rucaparib 10 µM, 100% = cells with rucaparib alone
[48] = at 5 µM, OCI-C5x cells, without rucaparib
[49] = at 5 µM, OCI-P5x cells, with rucaparib 20 µM, 100% = cells with rucaparib alone
[50] = at 5 µM, OCI-P5x cells, without rucaparib

Sequence of NAD(+) hydrolase SARM1 (Homo sapiens) (Q6SZW1 whole entry, looked up, the tested form may be a part): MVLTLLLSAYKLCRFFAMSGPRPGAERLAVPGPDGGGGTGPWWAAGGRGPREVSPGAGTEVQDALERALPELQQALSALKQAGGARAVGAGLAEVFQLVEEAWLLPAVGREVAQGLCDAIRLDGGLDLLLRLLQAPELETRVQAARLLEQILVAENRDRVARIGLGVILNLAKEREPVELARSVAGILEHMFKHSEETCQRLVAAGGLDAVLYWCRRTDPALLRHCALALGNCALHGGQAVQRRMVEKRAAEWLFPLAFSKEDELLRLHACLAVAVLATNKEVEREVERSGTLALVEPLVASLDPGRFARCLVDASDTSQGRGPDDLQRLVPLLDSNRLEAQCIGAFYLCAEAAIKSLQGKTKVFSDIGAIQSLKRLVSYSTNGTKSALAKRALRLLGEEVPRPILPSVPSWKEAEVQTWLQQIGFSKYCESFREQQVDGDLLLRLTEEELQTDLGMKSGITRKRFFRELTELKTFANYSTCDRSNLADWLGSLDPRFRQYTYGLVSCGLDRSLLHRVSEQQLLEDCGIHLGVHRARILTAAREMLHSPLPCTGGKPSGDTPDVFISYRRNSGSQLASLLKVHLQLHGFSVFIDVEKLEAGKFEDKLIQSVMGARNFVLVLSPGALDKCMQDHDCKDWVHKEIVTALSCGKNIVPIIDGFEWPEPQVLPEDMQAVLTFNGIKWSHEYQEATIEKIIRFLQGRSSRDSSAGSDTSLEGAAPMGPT
Sequence of Mitogen-activated protein kinase 7 (Homo sapiens) (Q13164 whole entry, looked up, the tested form may be a part): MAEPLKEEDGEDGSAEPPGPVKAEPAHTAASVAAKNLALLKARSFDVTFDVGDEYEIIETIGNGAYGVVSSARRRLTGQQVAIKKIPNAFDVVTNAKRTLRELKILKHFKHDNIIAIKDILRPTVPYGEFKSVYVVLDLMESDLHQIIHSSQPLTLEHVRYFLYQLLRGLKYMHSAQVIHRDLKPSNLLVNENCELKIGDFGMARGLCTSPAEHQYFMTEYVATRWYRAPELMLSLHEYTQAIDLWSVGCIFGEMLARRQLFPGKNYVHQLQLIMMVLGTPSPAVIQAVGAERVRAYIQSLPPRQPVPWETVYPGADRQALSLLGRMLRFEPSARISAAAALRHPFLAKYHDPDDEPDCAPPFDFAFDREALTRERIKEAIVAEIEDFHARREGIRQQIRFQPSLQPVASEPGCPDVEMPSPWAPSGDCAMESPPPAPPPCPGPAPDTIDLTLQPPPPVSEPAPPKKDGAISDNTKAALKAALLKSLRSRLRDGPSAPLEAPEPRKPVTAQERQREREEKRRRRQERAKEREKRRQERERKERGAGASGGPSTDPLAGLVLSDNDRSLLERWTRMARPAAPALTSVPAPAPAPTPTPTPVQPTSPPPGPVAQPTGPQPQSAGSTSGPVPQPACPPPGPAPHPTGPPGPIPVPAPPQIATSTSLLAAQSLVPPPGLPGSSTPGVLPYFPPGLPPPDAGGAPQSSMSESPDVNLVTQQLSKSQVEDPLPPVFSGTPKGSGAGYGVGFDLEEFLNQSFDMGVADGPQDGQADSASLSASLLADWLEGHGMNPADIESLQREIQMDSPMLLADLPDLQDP
Sequence of 6-phosphogluconate dehydrogenase, decarboxylating (Homo sapiens) (P52209 whole entry, looked up): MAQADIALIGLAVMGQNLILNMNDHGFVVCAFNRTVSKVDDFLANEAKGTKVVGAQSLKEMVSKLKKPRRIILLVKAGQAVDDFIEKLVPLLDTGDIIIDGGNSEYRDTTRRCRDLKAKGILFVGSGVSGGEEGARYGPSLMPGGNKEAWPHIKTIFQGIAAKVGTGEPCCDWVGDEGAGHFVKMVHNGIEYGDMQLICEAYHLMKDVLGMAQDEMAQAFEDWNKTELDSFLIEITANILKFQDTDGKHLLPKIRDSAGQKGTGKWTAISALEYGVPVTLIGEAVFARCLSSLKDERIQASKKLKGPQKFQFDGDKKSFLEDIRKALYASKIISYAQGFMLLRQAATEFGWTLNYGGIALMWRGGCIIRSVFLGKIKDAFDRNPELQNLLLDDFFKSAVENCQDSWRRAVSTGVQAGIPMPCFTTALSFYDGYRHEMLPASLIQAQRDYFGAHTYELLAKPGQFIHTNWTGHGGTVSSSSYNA
Sequence of Calcium-activated potassium channel subunit alpha-1 (Homo sapiens) + Leucine-rich repeat-containing protein 26 (Homo sapiens) (Q2I0M4 whole entry, looked up, one chain of several): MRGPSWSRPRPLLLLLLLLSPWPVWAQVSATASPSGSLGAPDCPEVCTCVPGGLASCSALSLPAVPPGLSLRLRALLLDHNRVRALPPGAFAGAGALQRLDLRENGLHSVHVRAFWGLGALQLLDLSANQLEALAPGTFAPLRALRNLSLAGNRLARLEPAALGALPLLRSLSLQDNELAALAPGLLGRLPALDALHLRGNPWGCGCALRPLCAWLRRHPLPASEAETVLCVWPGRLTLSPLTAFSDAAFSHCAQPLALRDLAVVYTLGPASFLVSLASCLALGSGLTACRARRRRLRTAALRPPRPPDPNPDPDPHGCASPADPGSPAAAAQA

O=C1c2c(O)ccc(O)c2C(=O)c2c(NCCNCCO)ccc(NCCNCCO)c21
104% (inactive) and 93.6% (active): viability [12, 27]
107% (inactive) and 84.4% (active): viability [12, 30]
0.2: normalised cell number [11, 17]
inactive: insulin secretion stimulation [2] 3.9% | GLP1 secretion stimulation [5] -17.3% | inhibition [9] 13% | mean signal [10] 214 | red/green cell ratio (normalised) [11] 0.57 | viability [12, 19] 111% and 109% | viability [12, 20] 114% and 118% | viability [12, 23] 114% and 109% | viability [12, 24] 117% and 115% | viability [12, 28] 113% and 104% | remaining NAD [13] 10 nM | luciferase signal [14] 20 AU | log fold change Tl+ flux (F380Y) -0.0248 | log fold change Tl+ flux (F380Y/beta1) -0.0573 | log fold change Tl+ flux (F380Y/beta2Delta) 0.00615 | log fold change Tl+ flux (F380Y/beta4) -0.0582 | log fold change Tl+ flux [15] -0.0507
100% (inactive) and 94.2% (active): viability [12, 22]
active: nuclear beta-catenin stimulation ([1]; at 10 µM) 79.6% | viability decrease [3] 102% | tube area decrease [4] 109% | inhibition of viability [6] 101% | viability decrease (inhibition) [7] 102% | viability decrease (inhibition) [8] 96.1% | viability [12, 21] 85.2% and 88.1% | viability [12, 25] 98.9% and 93.9% | viability [12, 29] 97.7% and 84.3% | viability [12, 31] 83.6% and 77% | viability [12, 32] 87.9% and 74.9% | viability [12, 33] 86.2% and 68.2% | viability [12, 34] 74.8% and 44.3% | viability [12, 35] 89.4% and 82.8% | viability [12, 36] 78.8% and 86.1% | viability [12, 37] 52.6% and 49.6% | viability [12, 38] 27.2% and 21.5% | viability [12, 39] 76.1% and 60.1% | viability [12, 40] 57% and 56.6% | viability [12, 41] 25.3% and 26% | viability [12, 42] 12.4% and 12.3% | viability [12, 43] 13.3% and 11.4% | viability [12, 44] 15% and 15.4% | viability [12, 45] 7.5% and 9.35% | viability [12, 46] 6.58% and 5.99% | viability [12, 47] 3.19% and 2.94% | viability [12, 48] 2.31% and 2.92% | viability [12, 49] 6.35% and 8.96% | viability [12, 50] 6.78% and 6.39%
14.4%: nuclear beta-catenin stimulation ([1]; stimulation, at 2 µM)
109% (inactive) and 96.8% (active): viability [12, 26]
0.12: normalised cell number [11, 18]

O=c1[nH]cnc2[nH]ncc12
1%: nuclear beta-catenin stimulation ([1]; stimulation, at 2 µM)
1.15: normalised cell number [11, 18]
-0.183 and 0.499 and -0.321: z-score ([16]; Rieske KO mouse fibroblast survival, CellTiter-Glo 72 h)
1.06: normalised cell number [11, 17]
inactive: nuclear beta-catenin stimulation ([1]; at 10 µM) -0.8% | insulin secretion stimulation [2] -2.4% | viability decrease [3] 3.7% | tube area decrease [4] -6.1% | GLP1 secretion stimulation [5] 0.1% | inhibition of viability [6] 2.7% | viability decrease (inhibition) [7] 25% | viability decrease (inhibition) [8] -0.95% | inhibition [9] 10.8% | mean signal [10] 267 | red/green cell ratio (normalised) [11] 1.08 | z-score ([16]; MELAS cybrid survival, CellTiter-Glo 48 h, stronger effect = higher value) 0.356 and -0.148 and 0.116 | viability [12, 19] 116% | viability [12, 20] 122% | viability [12, 21] 106% | viability [12, 22] 127% | viability [12, 23] 124% | viability [12, 24] 130% | viability [12, 25] 105% | viability [12, 26] 118% | viability [12, 27] 118% | viability [12, 28] 125% | viability [12, 30] 111% | viability [12, 31] 114% | viability [12, 32] 121% | viability [12, 33] 104% | viability [12, 34] 114% | viability [12, 35] 117% | viability [12, 36] 124% | viability [12, 38] 105% | viability [12, 39] 113% | viability [12, 40] 117% | viability [12, 41] 102% | viability [12, 42] 105% | viability [12, 43] 122% | viability [12, 44] 114% | viability [12, 46] 105% | viability [12, 47] 111% | viability [12, 48] 109% | remaining NAD [13] 10 nM | luciferase signal [14] 36 AU | log fold change Tl+ flux (F380Y) 0.0236 | log fold change Tl+ flux (F380Y/beta1) 0.000941 | log fold change Tl+ flux (F380Y/beta2Delta) -0.00565 | log fold change Tl+ flux (F380Y/beta4) 0.00785 | log fold change Tl+ flux [15] 0.0214
active: viability [12, 29] 98.6% | viability [12, 37] 99.6% | viability [12, 45] 91.4% | viability [12, 49] 91.3% | viability [12, 50] 98%
